For one experiment, the target named is Albumin (Bos taurus) (UniProt P02769). Briefly: compounds binding labelled BSA control protein – biochemical, small-molecule microarray, Alexa647 label, 635/667 nm fluorescence, artefact control for SMM control protein annotation, profiling panel (AID 1118).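 Note: score merges 667 nm emission intensity and signal-to-noise per printed compound spot.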 As to conditions: BSA-A647 binding, fluorescence 635 nm, higher = more signal.
Experiment [1] can be described thus: probe aXIP binding to arrayed compounds – biochemical, NeuroSMM set, 635/667 nm fluorescence, primary screen (AID 1119).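 Note: probe is the protein aXip251-270 applied at 1 µg/mL to compound-printed slides; binding of probe to printed compounds measured as 667 nm fluorescence plus signal to noise.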 As to conditions: small-molecule microarray, higher = more signal, called active from +8 up or from −8 down.
Experiment [2] is described as follows: probe aNOTCH3 binding on compound microarray – biochemical, small-molecule microarray, 635/667 nm fluorescence, primary screen (AID 1120).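 Note: probe is a biotin-tagged antibody raised against NOTCH3 rather than NOTCH3 protein; score merges spot fluorescence near 667 nm with spot signal to noise.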 Particulars: higher = more signal.
Experiment [3] can be described thus: probe aNOTCH2 binding on compound microarray – biochemical, small-molecule microarray, 635/667 nm fluorescence, primary screen (AID 1121).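 Note: score merges feature fluorescence read at 667 nm with its signal to noise.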 Particulars: higher = more signal.
In experiment [4] the target is Carbonic anhydrase 2 (Homo sapiens) (UniProt P00918). Briefly: compounds binding carbonic anhydrase 2 – biochemical, small-molecule microarray, Alexa647-labelled CAII, profiling panel (AID 1122). As to conditions: CAII-A647 binding fluorescence, higher = more signal.
Experiment [5] is described as follows: COS7 lysate on small-molecule microarray, probe aHis, 635 nm (AID 1123).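 Note: z-score combines 667nm fluorescence intensity with signal-to-noise per printed compound spot.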 As to conditions: COS7 cell lysate, fluorescence, higher = more signal.
Experiment [6] is described as follows: probe aLAP1 signal on lysate-treated microarray – cell lysate, small-molecule microarray, COS7 lysate, primary screen (AID 1124).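 Note: lysate comes from COS7 cells expressing LAP1 and is applied at 0.3 µg/mL; score merges spot fluorescence near 667 nm with signal-to-noise over triplicate slides.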 Particulars: probe aLAP1, fluorescence, higher = more signal.
The subject of another experiment is Sam68 (KHDRBS1). Description: compounds binding KHDRBS1 protein – biochemical, small-molecule microarray, 635 nm fluorescence, primary screen (AID 1125).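 Note: score merges 667 nm channel intensity with signal to noise over triplicate slides.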 Particulars: higher = more signal.
Experiment [7] has as its system Chordin-like protein 2 (CHRDL2). Description: compounds binding chordin-like 2 – biochemical, small-molecule microarray, 635 nm fluorescence, primary screen (AID 1126).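 Note: printed compound slides probed with Chrdl2 protein at 4 µg/mL for 1 h at 4 C; score merges 667 nm emission intensity with signal to noise over three replicate slides.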 Particulars: fluorescence 635 nm, higher = more signal.
Experiment [8] has as its target Concanavalin-A (Canavalia ensiformis) (UniProt P02866). Description: compounds binding concanavalin A lectin – biochemical, small-molecule microarray, Alexa647 label, 635 nm, artefact control for SMM control protein annotation, primary screen (AID 1127).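 Note: z combines 667 nm emission intensity with signal-to-noise across three replicate slides.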 Particulars: ConA-A647 binding fluorescence, higher = more signal.
The nature of experiment [9]: compounds binding Alexa647 anti-His antibody – biochemical, small-molecule microarray, 635 nm fluorescence, artefact control for SMM control protein annotation, primary screen (AID 1128).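 Note: score merges feature fluorescence with signal-to-noise for each printed compound spot.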 Particulars: higher = more signal.
Experiment [10] deals with Human papillomavirus type 1a E7 protein (residues 1-88). Description: HPV1a E7 small-molecule binders, primary screen, biochemical, small-molecule microarray, residues 1-88, 635 nm (AID 1129). Particulars: small-molecule microarray binding, fluorescence 635 nm; higher = more signal.
For experiment [11], the target named is Focal adhesion kinase 1 (Homo sapiens) (UniProt Q05397). Briefly: PTK2 protein binding on printed compound slides – biochemical, small-molecule microarray, 635/667 nm fluorescence, BSA, DTT, primary screen (AID 1130).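 Note: composite of spot emission at 667 nm and signal to noise over triplicate slides.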 As to conditions: 635 nm fluorescence, higher = more signal.
For experiment [12], the system named is Fibrinogen (Alexa647-labelled). Briefly: Alexa647-fibrinogen binding to printed small molecules – biochemical, small-molecule microarray, 635/667 nm fluorescence, artefact control for SMM control-protein annotation, profiling panel (AID 1131).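 Note: z-score merges 667 nm fluorescence with per-spot signal-to-noise over triplicate slides.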 As to conditions: fibrinogen-A647 binding fluorescence, higher = more signal.
The target in experiment [13] is Follistatin (Homo sapiens) (UniProt P19883). Description: FST protein binding to printed compounds – biochemical, small-molecule microarray, 635/667 nm fluorescence, primary screen (AID 1132). Particulars: 635 nm fluorescence, higher = more signal.
Experiment [14] addresses Fibroblast growth factor 2 (Homo sapiens) (UniProt P09038). Description: basic fibroblast growth factor binding to printed compounds – biochemical, small-molecule microarray, 635/667 nm fluorescence, primary screen (AID 1133). Particulars: FGF2, fluorescence 635/667, higher = more signal.
A short description of experiment [15]: JC-1 mitochondrial potential readout, lung cancer cells – cell-based, A549, JC-1 fluorescence, basal, 24 h, 100 nL, profiling panel (AID 1138).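 Note: A549 lung adenocarcinoma cells under basal conditions with no added stimulus; test concentration not given here.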 Particulars: higher = more signal.
A further experiment deals with Lefty1. Description: Lefty1 protein binding to printed compounds – biochemical, small-molecule microarray, 635/667 nm fluorescence, primary screen (AID 1139). As to conditions: fluorescence 635/667, higher = more signal.
For experiment [16], the system named is wheat germ agglutinin (Triticum aestivum), Alexa647-labelled. Briefly: Alexa647-WGA lectin binding to printed small molecules – biochemical, small-molecule microarray, 635/667 nm fluorescence, artefact control for SMM control-protein annotation, profiling panel (AID 1140).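 Note: score merges 667 nm feature emission with signal to noise over triplicate slides.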 Particulars: WGA-A647 binding, 635 nm fluorescence, higher = more signal.
The target in experiment [17] is Luciferin 4-monooxygenase (Photinus pyralis) (UniProt P08659). Briefly: inhibition of purified Photinus pyralis luciferase – biochemical, luminescence, purified enzyme, 2006 set, primary screen (AID 1141).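 Note: cell-free assay with purified firefly luciferase at 100 ng per well in PBS; test concentration not given here.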 As to conditions: purified firefly luciferase, SteadyGlo luminescence, 30 min; higher = more signal, called active from +8 up or from −8 down.

Each structure is given as a SMILES string. Activity calls are given as the source filed them.

Chain of Fibroblast growth factor 2 (Homo sapiens) (P09038 whole entry, looked up): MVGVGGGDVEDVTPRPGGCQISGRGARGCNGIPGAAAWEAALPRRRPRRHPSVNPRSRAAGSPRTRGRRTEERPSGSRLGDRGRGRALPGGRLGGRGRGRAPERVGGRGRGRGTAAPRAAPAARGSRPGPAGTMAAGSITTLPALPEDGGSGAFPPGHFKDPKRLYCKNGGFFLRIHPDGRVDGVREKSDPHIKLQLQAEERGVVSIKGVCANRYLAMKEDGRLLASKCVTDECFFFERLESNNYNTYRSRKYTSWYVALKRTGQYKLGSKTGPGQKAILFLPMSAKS
Chain of Albumin (Bos taurus) (P02769 whole entry, looked up): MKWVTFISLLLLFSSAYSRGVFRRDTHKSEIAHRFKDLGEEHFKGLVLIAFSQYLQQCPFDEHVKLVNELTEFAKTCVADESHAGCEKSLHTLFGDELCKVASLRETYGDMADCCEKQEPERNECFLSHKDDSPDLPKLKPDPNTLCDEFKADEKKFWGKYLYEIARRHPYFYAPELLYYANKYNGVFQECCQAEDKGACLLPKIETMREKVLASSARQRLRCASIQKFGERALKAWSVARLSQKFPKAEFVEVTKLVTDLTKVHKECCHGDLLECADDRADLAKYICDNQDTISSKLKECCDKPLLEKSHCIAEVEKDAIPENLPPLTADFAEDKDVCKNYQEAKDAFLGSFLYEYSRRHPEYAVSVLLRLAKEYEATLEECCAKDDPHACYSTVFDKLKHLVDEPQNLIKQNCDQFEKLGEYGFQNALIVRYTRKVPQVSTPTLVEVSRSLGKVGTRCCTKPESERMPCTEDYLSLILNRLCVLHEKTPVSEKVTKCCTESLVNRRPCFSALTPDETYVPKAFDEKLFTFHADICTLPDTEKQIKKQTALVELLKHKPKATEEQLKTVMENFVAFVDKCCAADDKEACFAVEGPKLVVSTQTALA
Chain of Follistatin (Homo sapiens) (P19883 whole entry, looked up): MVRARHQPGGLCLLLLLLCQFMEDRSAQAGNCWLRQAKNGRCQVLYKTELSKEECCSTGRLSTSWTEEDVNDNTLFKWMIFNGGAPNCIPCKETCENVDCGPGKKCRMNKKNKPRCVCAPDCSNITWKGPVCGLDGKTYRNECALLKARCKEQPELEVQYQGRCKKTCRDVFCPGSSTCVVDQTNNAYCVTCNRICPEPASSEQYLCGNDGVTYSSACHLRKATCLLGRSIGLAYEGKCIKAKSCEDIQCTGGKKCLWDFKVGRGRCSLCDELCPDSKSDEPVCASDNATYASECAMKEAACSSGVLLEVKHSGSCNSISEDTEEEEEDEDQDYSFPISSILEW
Chain of Concanavalin-A (Canavalia ensiformis) (P02866 whole entry, looked up): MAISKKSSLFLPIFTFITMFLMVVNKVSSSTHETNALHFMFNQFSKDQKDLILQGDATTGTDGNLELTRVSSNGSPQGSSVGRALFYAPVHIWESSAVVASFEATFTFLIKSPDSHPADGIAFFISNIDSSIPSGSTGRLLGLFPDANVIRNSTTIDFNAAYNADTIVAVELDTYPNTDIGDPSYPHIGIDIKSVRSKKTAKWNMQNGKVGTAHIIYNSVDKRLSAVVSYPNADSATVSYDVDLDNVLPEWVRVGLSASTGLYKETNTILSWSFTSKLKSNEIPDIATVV
Chain of Luciferin 4-monooxygenase (Photinus pyralis) (P08659 whole entry, looked up): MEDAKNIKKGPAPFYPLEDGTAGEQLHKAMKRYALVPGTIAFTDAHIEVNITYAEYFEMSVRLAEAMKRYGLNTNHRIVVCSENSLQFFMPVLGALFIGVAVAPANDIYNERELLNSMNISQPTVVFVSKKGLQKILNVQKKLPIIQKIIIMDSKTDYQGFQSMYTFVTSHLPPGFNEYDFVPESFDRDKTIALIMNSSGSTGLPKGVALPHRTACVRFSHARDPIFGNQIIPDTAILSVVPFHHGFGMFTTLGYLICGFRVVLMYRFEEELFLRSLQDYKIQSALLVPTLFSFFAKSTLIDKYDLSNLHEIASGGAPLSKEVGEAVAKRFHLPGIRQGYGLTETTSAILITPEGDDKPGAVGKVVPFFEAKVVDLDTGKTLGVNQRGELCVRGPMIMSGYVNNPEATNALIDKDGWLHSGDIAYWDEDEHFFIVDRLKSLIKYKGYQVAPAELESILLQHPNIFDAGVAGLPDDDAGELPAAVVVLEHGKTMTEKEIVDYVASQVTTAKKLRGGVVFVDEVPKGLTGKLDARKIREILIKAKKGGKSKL
Chain of Focal adhesion kinase 1 (Homo sapiens) (Q05397 whole entry, looked up): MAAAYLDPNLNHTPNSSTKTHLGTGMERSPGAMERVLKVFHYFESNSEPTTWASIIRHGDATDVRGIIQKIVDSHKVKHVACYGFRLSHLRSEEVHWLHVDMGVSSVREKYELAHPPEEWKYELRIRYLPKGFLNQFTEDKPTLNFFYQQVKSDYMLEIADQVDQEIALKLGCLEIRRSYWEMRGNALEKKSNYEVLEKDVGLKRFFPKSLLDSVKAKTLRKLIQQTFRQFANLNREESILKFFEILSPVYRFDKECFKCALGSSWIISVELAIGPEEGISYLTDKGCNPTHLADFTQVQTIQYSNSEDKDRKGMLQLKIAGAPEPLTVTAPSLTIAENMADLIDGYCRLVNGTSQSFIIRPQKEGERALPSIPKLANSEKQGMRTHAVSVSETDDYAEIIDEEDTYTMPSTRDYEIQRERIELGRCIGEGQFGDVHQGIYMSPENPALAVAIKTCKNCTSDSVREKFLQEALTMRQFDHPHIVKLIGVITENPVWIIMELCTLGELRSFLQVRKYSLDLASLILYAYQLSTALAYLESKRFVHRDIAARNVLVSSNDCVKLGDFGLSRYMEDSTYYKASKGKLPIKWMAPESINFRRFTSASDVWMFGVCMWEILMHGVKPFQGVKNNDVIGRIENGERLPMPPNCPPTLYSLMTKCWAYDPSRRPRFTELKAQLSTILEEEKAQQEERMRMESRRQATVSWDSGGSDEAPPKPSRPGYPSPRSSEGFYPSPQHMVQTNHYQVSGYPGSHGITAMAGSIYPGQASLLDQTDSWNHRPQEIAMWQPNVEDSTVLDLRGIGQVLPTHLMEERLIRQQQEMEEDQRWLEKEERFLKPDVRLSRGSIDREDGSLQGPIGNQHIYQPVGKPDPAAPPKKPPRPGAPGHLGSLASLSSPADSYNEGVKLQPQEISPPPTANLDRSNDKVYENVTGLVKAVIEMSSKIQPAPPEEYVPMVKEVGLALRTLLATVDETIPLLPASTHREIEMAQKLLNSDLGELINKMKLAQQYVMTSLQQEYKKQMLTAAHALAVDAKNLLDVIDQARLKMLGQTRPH

As to `CC(CCC(=O)OC[C@H]1O[C@H](C#Cc2ccccc2)C=C[C@@H]1Oc1ccc(C)cc1)=NO[C@H](C)c1cn([C@@H]2COC[C@H]2O)nn1`, the composite z-score in the experiment with Albumin (Bos taurus) was -0.115; in experiment [2] it was -0.0697; in [3], -0.125; in experiment [4] it was -0.129; in [5], -0.235; in experiment [6], 0.0502. Further, the composite z-score with Sam68 (KHDRBS1) is -0.0882; in [7], 0.308; in experiment [8], -0.785; in [9], 0.254; in [10], -0.0794; in experiment [11], 0.0652. The composite z-score in experiment [12] turned out to be 0.666; in [13], 0.273; in [14], 0.162; in the experiment with Lefty1 it was 0.317; in experiment [16], 0.299. In addition, in [1], the composite Z-score is -0.166 (inactive). In addition, the z-score in experiment [15] is -0.262; in experiment [17], -2.18 (inactive).

On to `CCOC(=O)[C@H](CC(C)C)NC(=O)CCC1CC(OC(=O)NCCc2ccc(F)cc2)CC2(CCCC(COC(=O)NCCCN3CCCC3=O)O2)O1` (stereo not given in full), for which the composite z-score was 0.353 with Albumin (Bos taurus); -0.179 in experiment [2]; -0.0839 in experiment [3]; 0.325 in experiment [4]; 0.619 in experiment [5]; 0.16 in experiment [6]. The composite z-score with Sam68 (KHDRBS1) worked out at 0.883; in [7], 0.473; in [8] it was 0.0423; in experiment [9] it was 0.969; in [10], 0.635; in experiment [11], 0.0501. Further, the composite z-score in [12] worked out at 0.958; in experiment [13], 1.25; in [14], 0.304; in the experiment with Lefty1, 0.766; in [16], 0.205. Also, the composite Z-score in [1] was 0.0886 (inactive). The z-score in experiment [15] was -0.114; in experiment [17] it was 0.564 (inactive).

Regarding `COC(=O)[C@@H]1CC[C@H](C)[C@@H](c2ccc(C)cc2)N1C(=O)c1ccc(C=NOC[C@@H](O)[C@H]2O[C@@H]3OC(C)(C)O[C@@H]3[C@H]2O)cc1`, the composite z-score is 0.333 with Albumin (Bos taurus); -0.0014 in experiment [2]; -0.128 in [3]; 0.368 in [4]; 0.424 in experiment [5]; 0.228 in [6]. Also, the composite z-score came to 1.02 in the experiment on Sam68 (KHDRBS1); 0.402 in [7]; 0.736 in experiment [8]; 0.266 in [9]; 1.03 in experiment [10]; 0.158 in [11]. Moreover, the composite z-score in [12] was 0.953; in [13], 0.49; in [14] it was 0.63; with Lefty1, 0.367; in experiment [16], 0.506. In addition, in experiment [1], the composite Z-score was -0.187 (inactive). Further, the values for the z-score in experiment [15] and in experiment [17] were -1.78 and -0.297 (inactive), respectively.

`C[C@H]1C=CCC(=O)OC[C@H](C)C(=O)N2CCC[C@H]2C(=O)OC1`: the composite z-score is -0.68 with Albumin (Bos taurus); -0.161 in [2]; -0.115 in [3]; -0.656 in experiment [4]; -0.802 in experiment [5]; 0.374 in experiment [6]. Moreover, the composite z-score in the experiment with Sam68 (KHDRBS1) was -0.374; in experiment [7] it was 1.62; in experiment [8] it was -0.35; in experiment [9] it was -0.637; in experiment [10], -1.44; in experiment [11], -0.943. The composite z-score in experiment [12] was -1.09; in [13], 1.43; in experiment [14], 2.01; in the experiment on Lefty1 it was 1.61; in [16] it was -1.18. The composite Z-score in experiment [1] was 0.472 (inactive). The z-score was -0.823 in [15] and 1.32 (inactive) in experiment [17].

As for `O=C1C=C[C@@H](O)[C@@H]2[C@@H]3C(=O)N(C4CCCCC4)C(=O)[C@@H]3CC[C@@H]12`, the composite z-score with Albumin (Bos taurus) was 0.13; in experiment [2], 0.0738; in experiment [3] it was -0.126; in experiment [4] it was 0.143; in experiment [5], 0.214; in experiment [6], 0.196. In addition, the composite z-score stood at 0.595 in the experiment with Sam68 (KHDRBS1); 0.542 in [7]; 0.273 in experiment [8]; 0.575 in experiment [9]; 0.55 in experiment [10]; 0.431 in experiment [11]. The composite z-score was determined as 0.831 in experiment [12]; 1.21 in experiment [13]; 0.826 in experiment [14]; 0.629 in the experiment on Lefty1; 0.0297 in [16]. The composite Z-score in experiment [1] was -0.388 (inactive). For the same compound, the z-score in [15] was 1.09; in experiment [17], -0.611 (inactive).

Consider `CCN1C(=O)[C@H]2[C@H]3[C@H](O)[C@H](O)CC(=NO[C@@H]4O[C@H](CO)[C@@H](O)[C@H](O)[C@H]4O)[C@H]3CC[C@H]2C1=O`, for which the composite z-score with Albumin (Bos taurus) was -0.0203; in experiment [2], -0.0783; in [3], -0.148; in [4], -0.0497; in experiment [5], -0.0296; in experiment [6], 0.212. Moreover, the composite z-score with Sam68 (KHDRBS1) is -0.305; in experiment [7], 0.43; in experiment [8], 0.634; in experiment [9], 0.0595; in experiment [10] it was 0.512; in experiment [11], 0.026. Besides, the composite z-score is 0.16 in experiment [12]; 0.442 in experiment [13]; 0.922 in [14]; 0.467 in the experiment on Lefty1; 0.0622 in experiment [16]. Also, the composite Z-score in experiment [1] was 0.121 (inactive). Further, the z-score in experiment [15] was -0.8; in experiment [17] it was 0.217 (inactive).
